Assay outcomes deposited in PubChem by National Center for Advancing Translational Sciences (NCATS).
An excerpt weighted towards active compounds, which were near 6.1% of everything screened.
D1 potentiator: human D1 dopamine receptor positive modulation; P21728; HEK293 TREx D1 cells, calcium flux, dopamine EC20 potentiation; potentiation, % at 10 µM; actives 0.036% (n = 360,000); in the data active = potentiation above about 30%; also: 0% is about no effect
D3 antag: antagonists of human D3 dopamine receptor. D3R cells, DiscoveRx beta-arrestin luminescence, antagonist mode; active compounds read low. max response, negative = inhibition, %. actives 2.5% (n = 360,000). P35462; in the data active = max response below about -50%; inconclusive = no clear call, values can overlap the other calls; also: % is scaled to controls: 0 for no effect and ±100 for the full control effect
Target sequence (P35462 whole entry, looked up): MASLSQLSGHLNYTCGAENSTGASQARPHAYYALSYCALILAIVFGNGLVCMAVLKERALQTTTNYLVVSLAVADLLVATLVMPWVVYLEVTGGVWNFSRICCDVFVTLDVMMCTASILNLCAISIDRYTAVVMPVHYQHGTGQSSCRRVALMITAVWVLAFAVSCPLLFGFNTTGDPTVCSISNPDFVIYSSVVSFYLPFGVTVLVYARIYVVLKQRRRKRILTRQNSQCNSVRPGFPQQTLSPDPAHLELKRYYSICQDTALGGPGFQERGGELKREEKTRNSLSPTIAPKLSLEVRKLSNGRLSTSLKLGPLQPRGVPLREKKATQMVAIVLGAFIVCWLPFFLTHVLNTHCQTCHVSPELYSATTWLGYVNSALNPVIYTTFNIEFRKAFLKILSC
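Cells expressing the human receptor were seeded at 1500 cells/well, incubated overnight at 37 degrees C in 5% CO2, then exposed to library compounds with dopamine controls for 90 minutes at 37 degrees C before luminescent detection.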
DRD3 agonist: agonists of human D3 dopamine receptor; P35462; D3R DiscoveRx beta-arrestin cells, luminescence, 90 min; max activation, %; actives 0.58% (n = 410,000); AID 652048; in the data active = max activation above about 30%; also: 0% is about no effect
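Cells at 1500/well, incubated overnight, then treated with pinned compounds (dopamine as control) for 90 min at 37 degrees C. DiscoveRx reagent added for 30 - 60 minutes at room temperature; luminescence read.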
D1 agonist: human D1 receptor agonism; P21728; HEK293 T-REx D1 cells, calcium flux, agonist mode; activation, % at 2 µM; actives 1% (n = 360,000); in the data active = activation above about 30%; also: 0% is about no effect
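Agonism was scored from calcium flux recorded over 180 s (1 read/s) after pintool compound addition, following a 10-cycle baseline. Cells were inducible force-coupled HEK293 TREx D1, plated overnight at 30 C and loaded with no-wash calcium dye.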
D1 antag: human D1 dopamine receptor antagonism; activity change, negative = inhibition, % at 10 µM; actives 3.2% (n = 360,000); HEK293 TREx D1 cells, calcium flux, dopamine EC80; active compounds read low; in the data active = activity change below about -30%; also: % is scaled to controls: 0 for no effect and ±100 for the full control effect
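Allosteric or orthosteric antagonism assessed as attenuation of the calcium response to EC80 dopamine, added 180 s after compound, in induced HEK293 Trex D1 cells loaded with no-wash calcium dye.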
ERG-DNA inh: blocks human ERG Ets domain binding to DNA | fluorescence polarization, His-ERG Ets domain / labelled DNA | Potency, µM (titrated, usually from 76.9 µM), for the others: at the highest dose FP activity, negative = inhibition, most hits filed as inhibitors | actives 0.028% (n = 370,000); active = well fitted inhibition curve with a large enough effect in the polarisation, with a control signal flat; inconclusive = small, poorly fitted or top-dose-only effect, or effect the other way, or a change in a side signal; inactive = no such curve, though single readings can be large or run the other way; the % refers to the polarisation;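 also: polarization taken with two DNA probes labelled with fluorescein and Texas red; potency is read from the fitted curve at half-maximal effect; % of control where 0% means no effect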
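His-tagged ERG Ets domain (1 uM in the protein solution; 300mM KCl, 50mM Tris-HCl, 1mM EDTA, 1mM DTT, pH 7.5) received compound, then a probe mix of 5 nM fluorescein-DNA and 100nM Texas-615-DNA. Fluorescence polarization was read for both dyes.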
* hit, by the source's call; ? = inconclusive; nt = no result shown.

SMILES	D1 potentiator	D3 antag	DRD3 agonist	D1 agonist	D1 antag	ERG-DNA inh
CCN1CCN(C(=S)c2ccc(Br)cc2)CC1	-6	-55*	-24	1	-17	6%
CC(Nc1ccc(S(=O)(=O)N2CCN(C)CC2)cc1[N+](=O)[O-])c1ccccc1 (stereo not given)	-6	15	6	1	-73*	3%
COC(=O)/C=C1\N/C(=N\c2nc(C)cc(C)n2)N(c2ccccc2)C1=O	-3	16	-9	0	-52*	13%
Cc1ccc(NC(=O)COc2ccc(C(=O)c3ccccc3)cc2)c(O)c1	-10	-2	-18	11	-30*	1%
COc1ccc(-c2ccc(C3C(C#N)=C(N)Oc4n[nH]c(C)c43)o2)cc1 (stereo not given)	-7	-5	-9	32*	-33*	3%
CCCc1nc2oc3c(NCCN(C)C)ncnc3c2c2c1CCCC2	-3	-54*	3	3	-12	2%
CCOc1ccc(-c2csc(-c3c(N)c(C(=O)c4ccc5c(c4)OCO5)n4ccccc34)n2)cc1	-3	nt	-13	42*	-1	4%
CCCc1nc2c(s1)CCc1onc(-c3cccc([N+](=O)[O-])c3)c1-2	-3	49	34*	5	4	2%
CCN1CCN(C(=O)c2cc3cc([N+](=O)[O-])ccc3oc2=O)CC1	-11	-5	3	0	-36*	-3%
CCn1c(SCC(=O)Nc2ccc(C(C)=O)cc2)nc2nc3c(cc2c1=O)CCCC3	-3	44	30*	2	-11	-6%
Cc1ccc(-c2nn(-c3ccccc3)cc2CN(C)C(=O)CCC(=O)O)cc1C	0	7	10	0	14	-17%
COc1ccc(C)cc1NC(=O)C1CCN(S(=O)(=O)Cc2ccccc2)CC1	3	nt	2	0	-47*	6%
COc1ccc(CN2CCCC(C(=O)c3ccc4c(c3)OCO4)C2)c(F)c1 (stereo not given)	-15	-59*	-4	10	-23	2%
O=c1c2c(ncn1CCO)nc1n2CCC1	-1	-3	-4	1	-1	7%
COc1cc(NC(=O)C2CCN(c3nnc(C)c4c(C)n(-c5ccccc5)nc34)CC2)cc(OC)c1	-2	nt	-3	2	-40*	0%
CC1CCN(c2ncnc3c2cnn3-c2ccc(F)cc2)CC1	2	nt	4	-3	4	-3%
Cc1ccc(S(=O)(=O)NCc2ccccc2)cc1C(=O)N1CCN(c2ccccc2)CC1	-3	-15	6	0	-17	-8%
CCn1nc([N+](=O)[O-])c(C(C#N)c2nc3cc(C(F)(F)F)ccc3s2)c(Cl)c1=O (stereo not given)	5	-21	-19	4	-38*	1%
Cc1ccc(C)c(N2C(=O)c3ccc(C(=O)OCC(=O)c4c(N)n(C)c(=O)n(C)c4=O)cc3C2=O)c1	-5	20	-2	16	-2	-2%
O=C(c1ccc(COc2ccccc2Cl)o1)N1N=C(C(F)F)CC1(O)C(F)F (stereo not given)	-5	1	7	7	-10	-7%
CCCCNc1nc(Oc2ccc(OCCC)nn2)nc(N(C)C)n1	0	nt	8	1	-4	-3%
O=C(COC(=O)CC1Sc2ccccc2NC1=O)NCc1ccccc1 (stereo not given)	-4	0	-10	37*	2	-1%
COc1ccc(-n2c(C)c(C)c3c(NCCO)ncnc32)cc1	2	0	1	-1	-1	6%
COc1ccc(-c2nn(CCC(=O)O)cc2/C=C2\SC(N)=NC2=O)cc1	-7	-11	-3	1	1	5%
O=C(NCCN1CCOCC1)c1cccs1	3	10	0	0	2	1%
SMILES	D1 potentiator	D3 antag	DRD3 agonist	D1 agonist	D1 antag	ERG-DNA inh
Cc1ccc(NC(=O)CN(C)C(=O)c2cc(-c3ccccc3)nn2-c2ccccc2)cc1	-9	-15	-12	4	2	-10%
O=S1(=O)N=C(N/N=C/C=C/c2ccccc2)c2ccccc21	-3	-17	-5	-1	-2	-8%
O=C1CC(c2ccco2)Cc2nc(Nc3ccc(F)cc3)ncc21 (stereo not given)	-2	18	-12	2	-15	-10%
CCN(CC)c1c2c(c(C#N)c3nc4ccccc4n13)CCC2	-5	-9	14	-1	-5	-5%
N#C/C(=C\c1coc2ccc(O)cc2c1=O)C(=O)Nc1nc2ccccc2s1	2	-1	6	227*	-52*	83%
O=C(NN1C(=O)c2cc(Br)ccc2NC1c1ccccc1Cl)c1ccncc1 (stereo not given)	-3	-1	4	2	7	nt
C=CCNC(=O)CCCCCNS(=O)(=O)c1ccc(OC)cc1	-2	15	1	2	-5	1%
O=C(c1ccc(Br)cc1)N1CCN(Cc2ccccc2)CC1	-30	?	-4	1	-57*	0%
CC1(C(=O)Nc2ccc(F)cc2F)CCN1C(=O)Cc1ccc(Cl)cc1Cl (stereo not given)	nt	16	78*	nt	nt	nt
CC(CCc1ccc(O)cc1)N1CCC(Oc2ccc(C(=O)N3CCCC3)cc2)CC1 (stereo not given)	-5	5	73*	5	-1	3%
CC(CCc1ccccc1)NC(=O)CN1CCN(Cc2ccccc2)C1=O (stereo not given)	-8	26	31*	0	7	-8%
CCOc1ccc(S(=O)(=O)N(CCO)CCO)cc1-c1nc2c(C(C)(C)C)nn(C)c2c(=O)[nH]1	30*	0	1	1	-1	-5%
CCOc1cc2[nH]c(=S)n(CCN3CCCCC3CC)c(=O)c2cc1OCC (stereo not given)	-3	0	-2	1	2	2%
N#Cc1c(SCC(=O)Nc2ccccc2C(F)(F)F)sc2c(O)cc(=O)[nH]c12	-10	3	2	2	-33*	-2%
COc1ccccc1C(=O)NC(CCSC)C(=O)NCC(c1ccccc1OC)N1CCCC1 (stereo not given)	11	-1	-11	1	-7	1%
CCOC(=O)C1CCCN(CC(=O)Nc2c(F)c(F)c(F)c(F)c2F)C1 (stereo not given)	0	-22	-4	3	-17	6%
Cc1[nH]c2ccccc2c1/C=C/c1nc2ccccc2c(=O)n1-c1cccc([N+](=O)[O-])c1	-10	-21	5	-1	-37*	-10%
COc1ccc(S(=O)(=O)N2CCN(CC(=O)Nc3cccc(OC)c3)CC2)cc1	2	-11	-4	0	-5	-25%
